Experimental data from the supplement of paper PMC10849652.
Targets with a hit are over-represented here; the source holds about 7,900 in all. About 0.6% of all pairs of compound and target were hits.

Columns and labels:
Test in all cases: log2 fold change, soluble protein after heating vs DMSO (PISA); higher = thermal stabilisation; K562 cells, 10 uM, 30 min; active = over 0.2 and 3.5 SD of the protein, either way, in both replicates (recomputed)
erlotinib = compound: C#Cc1cccc(Nc2ncnc3cc(OCCOC)c(OCCOC)cc23)c1 [erlotinib]
Outline: (§1)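 Soluble protein was defined as the supernatant after 21,000xg for 90 min. It came from K562 cells at 2×10^6 cells/mL given 10 μM compound for 30 min, heated in aliquots for 3 min across 48°C-58°C, pooled, and extracted in PBS with 0.5% NP-40 at 4°C, and was quantified by TMTpro 16plex LC-MS/MS with equalised channel sums. Thermal stability against control samples, from duplicates, is reported as log2 fold change.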

[1] = compound: C/C(=N\NC(=O)C1=CC(=CC=C1)S(=O)(=O)N2CCOCC2)/C3=C(C=CC(=C3)Cl)O
Outline: as §1

[2] = compound: C1=CC(=C(C=C1Cl)C2=NC3=NC=CN=C3C(=N2)NC4=CC=NC=C4)F
Outline: as §1

[3] = compound: C1=CC(=CC=C1C2=NC3=C(N2)C=C(C=C3)C(=O)N)OC4=CC=C(C=C4)Cl
Outline: as §1

[4] = compound: C1=CC2=C(C=CC(=C2)/C=C\3/C(=O)NC(=NCC4=CC=CS4)S3)N=C1
Outline: as §1

[5] = compound: C1=CC2=NC=CN=C2C=C1/C=C/3\C(=O)NC(=O)S3
Outline: as §1

[6] = compound: C1=CC=C(C=C1)C2=NC(=C(N2)C3=CC=NC=C3)C4=CC(=C(C=C4)Cl)O
Outline: as §1

[7] = compound: C1=CC=C2C(=C1)C3=NNC4=CC=CC(=C43)C2=O
Outline: as §1

[8] = compound: C1CCN(C1)C(=O)NC2=CC=CC(=C2)NC3=NC=C(C(=N3)NCCC4=CN=CN4)Br
Outline: as §1

[9] = compound: C1CN(CCC1(CC2=CC=C(C=C2)Cl)N)C3=NC=NC4=C3C=CN4
Outline: as §1

IRAK-1-4 Inhibitor I = compound: C1COCCN1CCN2C3=CC=CC=C3N=C2NC(=O)C4=CC(=CC=C4)[N+](=O)[O-] [IRAK-1-4 Inhibitor I]
Outline: as §1

ibrutinib = compound: C=CC(=O)N1CCC[C@@H](n2nc(-c3ccc(Oc4ccccc4)cc3)c3c(N)ncnc32)C1 [ibrutinib]
Outline: as §1

[10] = compound: CC(=O)c1cnc2ccc(-c3cc(Cl)c(O)c(Cl)c3)nc2c1N[C@H]1CC[C@H](CN(C)C)CC1
Outline: as §1

ralimetinib = compound: CC(C)(C)Cn1c(N)nc2ccc(-c3[nH]c(C(C)(C)C)nc3-c3ccc(F)cc3)nc21 [ralimetinib]
Outline: as §1

[11] = compound: CC(C)(O)CC(=O)NCCn1ccc2ncnc(Nc3ccc(Oc4cccc(C(F)(F)F)c4)c(Cl)c3)c21
Outline: as §1

[12] = compound: CC(C)C1=C2N=C(C=C(N2N=C1)NCC3=CC=CC=C3)NCCCCCCN
Outline: as §1

[13] = compound: CC(C)C[C@@H](C=O)NC(=O)[C@H](CC(C)C)NC(=O)[C@H](CC(C)C)NC(=O)OCc1ccccc1
Outline: as §1

pinometostat = compound: CC(C)N(C[C@H]1O[C@@H](n2cnc3c(N)ncnc32)[C@H](O)[C@@H]1O)[C@H]1C[C@@H](CCc2nc3cc(C(C)(C)C)ccc3[nH]2)C1 [pinometostat]
Outline: as §1

[14] = compound: CC1=C(C(CC(=O)N1)C2=CC=C(C=C2)C(F)(F)F)C(=O)NC3=C(C=C4C(=C3)C=NN4)F
Outline: as §1

[15] = compound: CC1=C(C2=C(C=C1)C(=O)C3=CC=CC=C3N2CCCN)C
Outline: as §1

Measured: log2 fold change

EXOC7 (UniProt Q9UPT5)
UniProt Q9UPT5, sequence (Q9UPT5 whole entry, looked up): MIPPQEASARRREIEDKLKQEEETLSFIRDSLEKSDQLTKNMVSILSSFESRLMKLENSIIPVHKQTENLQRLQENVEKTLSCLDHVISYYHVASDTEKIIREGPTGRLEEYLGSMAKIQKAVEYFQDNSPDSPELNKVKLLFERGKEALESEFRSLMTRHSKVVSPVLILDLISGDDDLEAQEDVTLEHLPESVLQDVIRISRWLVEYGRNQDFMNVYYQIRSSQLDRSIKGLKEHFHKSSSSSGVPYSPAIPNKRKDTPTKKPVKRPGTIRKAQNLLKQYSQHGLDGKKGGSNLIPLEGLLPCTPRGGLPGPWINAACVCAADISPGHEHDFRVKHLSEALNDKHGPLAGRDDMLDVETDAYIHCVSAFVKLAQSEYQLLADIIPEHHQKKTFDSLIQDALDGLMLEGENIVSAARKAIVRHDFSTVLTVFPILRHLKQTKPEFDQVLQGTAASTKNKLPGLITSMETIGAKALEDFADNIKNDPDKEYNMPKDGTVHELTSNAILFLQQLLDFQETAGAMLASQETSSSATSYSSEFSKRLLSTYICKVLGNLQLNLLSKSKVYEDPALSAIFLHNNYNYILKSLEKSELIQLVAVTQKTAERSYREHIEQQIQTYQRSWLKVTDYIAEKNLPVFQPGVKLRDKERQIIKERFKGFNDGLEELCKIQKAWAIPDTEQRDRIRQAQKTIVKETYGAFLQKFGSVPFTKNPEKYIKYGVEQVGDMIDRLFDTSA
inactive: erlotinib 0.032 | [1] 0.074 | [2] 0.001 | [3] -0.042 | [4] 0.048 | [5] 0.016 | [6] 0.011 | [7] -0.016 | [8] -0.023 | [9] -0.014 | IRAK-1-4 Inhibitor I -0.047 | ibrutinib -0.029 | [10] 0.002 | ralimetinib 0.049 | [11] -0.109 | [12] -0.276 | [13] 0.044 | pinometostat 0.043 | [14] 0.041 | [15] 0.045

CUX1 isoform 3 (UniProt P39880)
inactive: erlotinib 0.013 | [1] 0 | [2] 0.034 | [3] -0.015 | [4] -0.008 | [5] 0.11 | [6] -0.074 | [7] 0.01 | [8] -0.003 | [9] 0.092 | IRAK-1-4 Inhibitor I 0.019 | ibrutinib -0.033 | [10] -0.032 | ralimetinib -0.065 | [11] -0.047 | [12] 0.008 | [13] 0.116 | pinometostat -0.018 | [14] 0.015 | [15] 0.153

DNAAF2 (UniProt Q9NVR5)
inactive: erlotinib 0.046 | [1] 0.021 | [2] 0.108 | [3] -0.003 | [4] 0.01 | [5] 0.016 | [6] -0.018 | [7] -0.025 | [8] 0.021 | [9] -0.025 | IRAK-1-4 Inhibitor I -0.02 | ibrutinib -0.023 | [10] 0.014 | ralimetinib 0.022 | [11] 0.013 | [12] -0.025 | [13] -0.054 | pinometostat -0.023 | [14] 0 | [15] -0.013

FAM117A (UniProt Q9C073)
UniProt Q9C073, sequence (Q9C073 whole entry, looked up): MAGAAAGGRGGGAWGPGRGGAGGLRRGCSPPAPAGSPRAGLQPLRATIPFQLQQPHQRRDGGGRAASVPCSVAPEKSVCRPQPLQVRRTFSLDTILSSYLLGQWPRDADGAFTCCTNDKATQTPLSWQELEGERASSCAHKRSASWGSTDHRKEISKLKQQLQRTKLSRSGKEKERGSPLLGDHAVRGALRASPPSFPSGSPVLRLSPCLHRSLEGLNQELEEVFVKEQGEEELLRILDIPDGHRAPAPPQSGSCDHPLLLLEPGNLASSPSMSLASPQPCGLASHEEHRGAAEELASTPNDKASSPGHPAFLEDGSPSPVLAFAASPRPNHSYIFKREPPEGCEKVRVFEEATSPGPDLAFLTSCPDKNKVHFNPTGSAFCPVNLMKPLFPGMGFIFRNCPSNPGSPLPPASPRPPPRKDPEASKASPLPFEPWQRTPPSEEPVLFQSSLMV
active: [4] -0.279 | [10] -0.833
inactive: erlotinib 0.127 | [1] 0.054 | [2] -0.056 | [3] 0.053 | [5] -0.101 | [6] -0.041 | [7] -0.129 | [8] -0.143 | [9] -0.121 | IRAK-1-4 Inhibitor I -0.004 | ibrutinib 0.001 | ralimetinib -0.125 | [11] -0.068 | [12] -0.102 | [13] 0.126 | pinometostat -0.003 | [14] 0.042 | [15] 0.011

FAM50A (UniProt Q14320)
UniProt Q14320, sequence (Q14320 whole entry, looked up): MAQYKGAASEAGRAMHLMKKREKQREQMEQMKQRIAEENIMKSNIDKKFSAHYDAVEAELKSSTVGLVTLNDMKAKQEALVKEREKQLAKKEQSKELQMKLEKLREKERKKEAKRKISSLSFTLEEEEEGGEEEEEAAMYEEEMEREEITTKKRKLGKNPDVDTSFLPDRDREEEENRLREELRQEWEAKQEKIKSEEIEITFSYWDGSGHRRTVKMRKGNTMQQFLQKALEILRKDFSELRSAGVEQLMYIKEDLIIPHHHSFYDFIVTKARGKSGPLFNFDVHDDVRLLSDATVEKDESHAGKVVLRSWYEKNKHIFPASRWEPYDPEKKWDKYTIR
inactive: erlotinib 0.015 | [1] 0.051 | [2] 0.054 | [3] -0.017 | [4] -0.009 | [5] 0.062 | [6] -0.019 | [7] -0.001 | [8] -0.026 | [9] -0.065 | IRAK-1-4 Inhibitor I -0.014 | ibrutinib -0.011 | [10] -0.01 | ralimetinib -0.029 | [11] -0.027 | [12] 0 | [13] 0.043 | pinometostat -0.016 | [14] -0.026 | [15] 0.053

DYRK1A isoform 2 (UniProt Q13627)
active: [10] -0.358
inactive: erlotinib 0.034 | [1] 0.039 | [2] -0.058 | [3] 0.019 | [4] -0.095 | [5] -0.173 | [6] -0.027 | [7] -0.064 | [8] -0.093 | [9] -0.067 | IRAK-1-4 Inhibitor I -0.001 | ibrutinib -0.009 | ralimetinib -0.046 | [11] -0.042 | [12] -0.254 | [13] 0.064 | pinometostat 0.055 | [14] -0.014 | [15] 0.144

ESYT1 isoform 2 (UniProt Q9BSJ8)
active: [12] -0.321
inactive: erlotinib 0.039 | [1] 0.081 | [2] -0.016 | [3] -0.05 | [4] 0.035 | [5] -0.069 | [6] -0.042 | [7] 0.043 | [8] -0.11 | [9] -0.092 | IRAK-1-4 Inhibitor I -0.126 | ibrutinib -0.046 | [10] -0.048 | ralimetinib 0 | [11] -0.075 | [13] 0.053 | pinometostat 0.152 | [14] -0.018 | [15] 0.031

DBR1 (UniProt Q9UK59)
UniProt Q9UK59, sequence (Q9UK59 whole entry, looked up): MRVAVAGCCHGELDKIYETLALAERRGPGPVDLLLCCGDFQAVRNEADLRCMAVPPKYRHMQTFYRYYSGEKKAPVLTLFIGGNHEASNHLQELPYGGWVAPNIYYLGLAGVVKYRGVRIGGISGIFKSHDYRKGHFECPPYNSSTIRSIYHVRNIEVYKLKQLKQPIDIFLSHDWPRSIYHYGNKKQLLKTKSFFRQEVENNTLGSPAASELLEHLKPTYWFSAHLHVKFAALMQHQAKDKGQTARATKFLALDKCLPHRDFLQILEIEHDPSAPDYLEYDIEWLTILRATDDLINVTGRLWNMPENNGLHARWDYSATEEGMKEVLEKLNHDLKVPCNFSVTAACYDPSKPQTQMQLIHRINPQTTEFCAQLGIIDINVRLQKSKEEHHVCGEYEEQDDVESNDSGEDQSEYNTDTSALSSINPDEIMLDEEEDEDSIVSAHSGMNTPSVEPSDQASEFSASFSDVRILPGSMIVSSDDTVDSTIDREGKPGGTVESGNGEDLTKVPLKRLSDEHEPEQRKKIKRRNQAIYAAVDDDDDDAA
inactive: erlotinib 0.031 | [1] 0.042 | [2] -0.052 | [3] 0.025 | [4] -0.033 | [5] 0.002 | [6] 0.069 | [7] 0.006 | [8] -0.026 | [9] 0.044 | IRAK-1-4 Inhibitor I -0.04 | ibrutinib 0.02 | [10] -0.043 | ralimetinib 0.037 | [11] 0.006 | [12] 0.032 | [13] -0.026 | pinometostat -0.012 | [14] 0.065 | [15] 0.114

EMD (UniProt P50402)
UniProt P50402, sequence (P50402 whole entry, looked up): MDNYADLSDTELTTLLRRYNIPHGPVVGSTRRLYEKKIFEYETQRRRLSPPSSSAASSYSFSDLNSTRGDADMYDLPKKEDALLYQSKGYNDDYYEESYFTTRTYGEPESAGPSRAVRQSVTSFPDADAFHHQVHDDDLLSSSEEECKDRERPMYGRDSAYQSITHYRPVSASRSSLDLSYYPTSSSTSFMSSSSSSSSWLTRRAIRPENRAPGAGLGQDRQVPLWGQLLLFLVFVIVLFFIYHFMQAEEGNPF
inactive: erlotinib 0.025 | [1] 0.002 | [2] -0.078 | [3] 0.056 | [4] 0.008 | [5] 0.033 | [6] -0.011 | [7] -0.072 | [8] 0.031 | [9] 0.074 | IRAK-1-4 Inhibitor I 0.039 | ibrutinib 0.009 | [10] -0.021 | ralimetinib -0.004 | [11] 0.028 | [12] -0.114 | [13] 0.034 | pinometostat 0.013 | [14] 0.021 | [15] -0.042

EXOC1 (UniProt Q9NV70)
UniProt Q9NV70, sequence (Q9NV70 whole entry, looked up): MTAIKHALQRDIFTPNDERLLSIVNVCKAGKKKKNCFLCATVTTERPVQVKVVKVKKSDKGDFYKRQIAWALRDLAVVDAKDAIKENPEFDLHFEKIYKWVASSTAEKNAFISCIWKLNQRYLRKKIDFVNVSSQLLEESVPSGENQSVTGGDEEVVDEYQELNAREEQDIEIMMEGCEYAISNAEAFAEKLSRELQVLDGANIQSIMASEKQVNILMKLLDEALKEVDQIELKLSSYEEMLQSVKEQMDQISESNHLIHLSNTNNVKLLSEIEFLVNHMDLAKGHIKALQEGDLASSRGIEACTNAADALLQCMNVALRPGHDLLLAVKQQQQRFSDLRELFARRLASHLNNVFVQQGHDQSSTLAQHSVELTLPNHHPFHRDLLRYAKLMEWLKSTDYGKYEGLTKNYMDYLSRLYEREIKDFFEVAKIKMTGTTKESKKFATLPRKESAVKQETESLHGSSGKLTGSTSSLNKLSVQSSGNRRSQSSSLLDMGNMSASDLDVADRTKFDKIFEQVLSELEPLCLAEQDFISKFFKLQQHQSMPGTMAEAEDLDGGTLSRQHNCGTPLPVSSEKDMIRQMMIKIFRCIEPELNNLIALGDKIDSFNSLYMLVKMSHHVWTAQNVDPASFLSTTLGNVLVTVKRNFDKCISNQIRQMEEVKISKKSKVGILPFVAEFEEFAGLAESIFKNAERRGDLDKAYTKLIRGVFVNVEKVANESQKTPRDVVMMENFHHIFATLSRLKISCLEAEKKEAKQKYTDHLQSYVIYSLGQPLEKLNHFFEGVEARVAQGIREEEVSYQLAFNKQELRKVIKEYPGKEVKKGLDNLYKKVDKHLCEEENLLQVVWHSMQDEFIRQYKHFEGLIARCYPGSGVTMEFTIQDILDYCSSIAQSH
active: [12] -0.419
inactive: erlotinib 0.057 | [1] 0.163 | [2] -0.104 | [3] -0.05 | [4] 0.17 | [5] 0.013 | [6] 0.051 | [7] 0.054 | [8] -0.044 | [9] -0.073 | IRAK-1-4 Inhibitor I -0.085 | ibrutinib -0.015 | [10] -0.033 | ralimetinib 0.112 | [11] -0.151 | [13] 0.018 | pinometostat 0.214 | [14] 0.052 | [15] 0.071

FAM207A (UniProt Q9NSI2)
UniProt Q9NSI2, sequence (Q9NSI2 whole entry, looked up): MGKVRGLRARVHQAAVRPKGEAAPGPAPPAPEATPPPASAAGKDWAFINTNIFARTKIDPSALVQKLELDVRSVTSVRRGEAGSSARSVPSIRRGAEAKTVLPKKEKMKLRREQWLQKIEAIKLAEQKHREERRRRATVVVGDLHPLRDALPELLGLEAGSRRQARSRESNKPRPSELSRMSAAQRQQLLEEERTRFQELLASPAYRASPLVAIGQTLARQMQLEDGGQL
inactive: erlotinib -0.082 | [1] -0.092 | [2] -0.039 | [3] -0.032 | [4] -0.204 | [5] -0.018 | [6] -0.027 | [7] 0.006 | [8] -0.159 | [9] -0.054 | IRAK-1-4 Inhibitor I -0.043 | ibrutinib -0.082 | [10] 0.057 | ralimetinib 0.123 | [11] -0.033 | [12] -0.066 | [13] 0.088 | pinometostat 0.024 | [14] 0.005 | [15] 0.038

ERLIN2 (UniProt O94905)
UniProt O94905, sequence (O94905 whole entry, looked up): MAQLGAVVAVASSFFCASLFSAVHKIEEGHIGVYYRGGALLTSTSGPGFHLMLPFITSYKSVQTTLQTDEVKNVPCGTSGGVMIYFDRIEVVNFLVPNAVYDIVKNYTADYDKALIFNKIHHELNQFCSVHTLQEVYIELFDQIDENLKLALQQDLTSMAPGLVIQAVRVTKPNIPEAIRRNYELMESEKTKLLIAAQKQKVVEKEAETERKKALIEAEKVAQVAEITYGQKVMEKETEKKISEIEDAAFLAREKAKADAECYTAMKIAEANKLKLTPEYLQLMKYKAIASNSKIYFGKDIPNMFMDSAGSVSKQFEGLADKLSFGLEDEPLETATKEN
inactive: erlotinib -0.073 | [1] -0.075 | [2] -0.054 | [3] -0.014 | [4] -0.012 | [5] 0.027 | [6] 0.021 | [7] -0.054 | [8] -0.002 | [9] -0.097 | IRAK-1-4 Inhibitor I -0.089 | ibrutinib 0.001 | [10] 0.058 | ralimetinib 0.004 | [11] 0 | [13] 0.035 | pinometostat 0.093 | [14] 0.021 | [15] 0.013
active: [12] -0.296

DHRS3 (UniProt O75911)
UniProt O75911, sequence (O75911 whole entry, looked up): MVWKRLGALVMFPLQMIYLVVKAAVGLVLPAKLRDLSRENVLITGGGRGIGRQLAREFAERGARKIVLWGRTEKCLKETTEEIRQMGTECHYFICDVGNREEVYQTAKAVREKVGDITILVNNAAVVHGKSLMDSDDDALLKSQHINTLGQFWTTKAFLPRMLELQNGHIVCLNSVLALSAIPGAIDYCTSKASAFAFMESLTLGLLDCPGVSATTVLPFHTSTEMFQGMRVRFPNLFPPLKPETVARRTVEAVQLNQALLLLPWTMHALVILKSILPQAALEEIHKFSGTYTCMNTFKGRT
inactive: erlotinib 0.116 | [1] 0.041 | [2] 0.11 | [3] 0.018 | [4] 0.155 | [5] -0.037 | [6] 0.024 | [7] 0.074 | [8] 0.005 | [9] 0.191 | IRAK-1-4 Inhibitor I 0 | ibrutinib 0.027 | [10] -0.083 | ralimetinib 0.001 | [11] 0.143 | [12] 0.018 | [13] -0.017 | pinometostat -0.056 | [14] -0.055 | [15] 0.03

DBN1 isoform 3 (UniProt Q16643)
UniProt Q16643, sequence (Q16643 whole entry, looked up): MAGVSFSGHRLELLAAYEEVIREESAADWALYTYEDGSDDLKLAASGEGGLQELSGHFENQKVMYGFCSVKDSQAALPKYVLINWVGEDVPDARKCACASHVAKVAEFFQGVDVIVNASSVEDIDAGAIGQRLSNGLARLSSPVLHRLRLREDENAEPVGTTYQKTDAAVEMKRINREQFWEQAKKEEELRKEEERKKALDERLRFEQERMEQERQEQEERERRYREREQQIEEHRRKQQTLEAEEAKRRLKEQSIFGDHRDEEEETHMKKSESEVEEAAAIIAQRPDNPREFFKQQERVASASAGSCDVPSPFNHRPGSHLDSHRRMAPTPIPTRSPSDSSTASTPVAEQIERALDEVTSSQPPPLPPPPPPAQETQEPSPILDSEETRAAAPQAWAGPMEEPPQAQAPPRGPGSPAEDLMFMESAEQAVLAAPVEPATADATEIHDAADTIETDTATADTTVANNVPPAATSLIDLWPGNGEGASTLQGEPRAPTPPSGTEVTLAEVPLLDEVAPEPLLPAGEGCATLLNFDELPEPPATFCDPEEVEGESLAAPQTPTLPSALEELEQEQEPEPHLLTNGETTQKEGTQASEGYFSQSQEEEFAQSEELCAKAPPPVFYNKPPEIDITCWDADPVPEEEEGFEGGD
inactive: erlotinib -0.095 | [1] -0.047 | [2] -0.028 | [3] 0.039 | [4] -0.074 | [5] 0.02 | [6] 0.021 | [7] -0.029 | [8] 0.089 | [9] 0.041 | IRAK-1-4 Inhibitor I -0.06 | ibrutinib 0.099 | [10] 0.061 | ralimetinib 0.072 | [11] 0.151 | [12] 0.047 | [13] -0.02 | pinometostat -0.005 | [14] 0.05 | [15] -0.091

ECH1 (UniProt Q13011)
inactive: erlotinib -0.027 | [1] 0.053 | [2] 0.243 | [3] 0 | [4] 0.126 | [5] -0.018 | [8] -0.028 | [9] -0.064 | IRAK-1-4 Inhibitor I 0.056 | ibrutinib -0.003 | [10] -0.058 | ralimetinib 0.087 | [11] -0.112 | [12] -0.164 | [13] -0.033 | pinometostat 0.003 | [14] 0.086 | [15] 0.076
active: [6] 0.541 | [7] 0.361

EEF1B2 (UniProt P24534)
UniProt P24534, sequence (P24534 whole entry, looked up): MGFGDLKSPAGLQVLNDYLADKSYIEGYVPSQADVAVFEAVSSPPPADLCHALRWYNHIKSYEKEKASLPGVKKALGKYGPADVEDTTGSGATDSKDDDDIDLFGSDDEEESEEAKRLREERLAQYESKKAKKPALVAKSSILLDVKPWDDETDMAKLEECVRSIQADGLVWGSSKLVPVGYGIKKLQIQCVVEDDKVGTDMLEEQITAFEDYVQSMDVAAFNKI
inactive: erlotinib -0.006 | [1] 0.033 | [2] -0.028 | [3] -0.058 | [4] 0.008 | [5] -0.036 | [6] 0.027 | [7] 0.02 | [8] 0.064 | [9] -0.058 | IRAK-1-4 Inhibitor I -0.01 | ibrutinib -0.054 | [10] 0.009 | ralimetinib 0.003 | [11] 0.011 | [12] -0.069 | [13] 0.04 | pinometostat 0.001 | [14] -0.027 | [15] 0.047
